Data taken from PubChem BioAssay AID588852 (The Scripps Research Institute Molecular Screening Center, 2011).
The campaign covered roughly 360,000 compounds. About 4,600 (1.3%) were called active.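 The calls were made as follows: active = percent inhibition above its own plate's cutoff, namely the mean of that plate's compound wells plus 3 SD; inactive = the rest.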 Many of the other results were omitted from the sample, so actives are more common in it than they were.

Molecular target: Muscarinic acetylcholine receptor M1 (Homo sapiens) (UniProt P11229)
Test: human M1 muscarinic receptor antagonists, primary screen, CHO-K1 cells, Fluo-8 calcium fluorescence, 1536-well (AID 588852);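 also: peak over basal fluorescence ratio during 140 s after agonist addition; 0% = ACh EC80 plus DMSO and 100% = DMSO alone without agonist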
Details: CHO-K1 hM1, Fluo-8 calcium fluorescence, ACh EC80 antagonist; at 3 µM; hits give high values

Sequence of Muscarinic acetylcholine receptor M1 (Homo sapiens) (P11229 whole entry, looked up): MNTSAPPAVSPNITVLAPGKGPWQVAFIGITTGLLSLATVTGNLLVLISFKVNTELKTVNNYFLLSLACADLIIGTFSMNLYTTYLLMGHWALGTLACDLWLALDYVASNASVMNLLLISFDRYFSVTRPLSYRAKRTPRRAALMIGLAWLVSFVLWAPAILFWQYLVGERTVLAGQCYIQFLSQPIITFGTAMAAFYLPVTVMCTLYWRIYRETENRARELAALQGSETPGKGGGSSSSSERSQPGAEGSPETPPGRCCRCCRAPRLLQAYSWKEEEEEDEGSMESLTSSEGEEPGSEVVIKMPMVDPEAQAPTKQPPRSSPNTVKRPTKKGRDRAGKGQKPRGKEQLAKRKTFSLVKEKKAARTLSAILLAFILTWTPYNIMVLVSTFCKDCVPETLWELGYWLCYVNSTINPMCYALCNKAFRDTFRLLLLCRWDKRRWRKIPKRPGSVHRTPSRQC

| Compound | inhibition |
| --- | --- |
| CC(=O)Nc1cc(-c2ccccc2N(C)C)cn2c(-c3ccc(F)c(Cl)c3)cnc12 | -16.4% (inactive) |
| CCSC(C)CC1C/C(=N/O)c2c(C)noc2C1 (configuration not stated) | 46.6% (active) |
| Cc1nc(COc2cc3oc(=O)cc(C)c3cc2Cl)cs1 | -7.17% (inactive) |
| CN(C(=O)CN1CCN(c2cc(-c3ccc(OCc4ccccc4)cc3)ncn2)CC1)c1ccccc1 | 30.1% (active) |
| COc1cc(C(=O)NCc2ccc3c(c2)cc(C)n3C)cc(OC)c1OC | -1.03% (inactive) |
| COc1ccc(C2c3c(C)nn(-c4ccccc4)c3NC(=O)N2c2ccccc2)cc1 (configuration not stated) | -12.4% (inactive) |
| Nc1ncnc2c1ncn2[C@@H]1O[C@H](C(=O)N2CCCN(Cc3ccccc3F)CC2)[C@@H](O)[C@H]1O | -21.5% (inactive) |
| CC(=O)NS(=O)(=O)c1ccc2c(c1)Cc1cc(S(=O)(=O)NC(C)=O)ccc1-2 | -13.4% (inactive) |
| Cc1nnc(NC2=NCCCCC2)o1 | 4.98% (inactive) |
| COC(=O)c1ccc2c(c1)S(=O)(=O)NC(=NCCCN1CCOCC1)S2 | -10.8% (inactive) |
| COc1ccc(S(=O)(=O)N2CCN(C(=O)N(C)C)C2C)cc1 (configuration not stated) | -7.85% (inactive) |
| Cc1cc(OCCCN2CCN(Cc3ccccc3)CC2)ccc1[N+](=O)[O-] | 54.7% (active) |
| COc1ccc(NC(=O)C(CC(C)C)NC(=O)C2CCC(C)CC2)cc1 (configuration not stated) | 0.68% (inactive) |
| COc1ccc(C(=O)OCC(=O)c2ccc(C)c(S(=O)(=O)N3CCOCC3)c2)cc1OC | 42% (active) |
| O=C(NNC(=O)c1ccc(-c2ccccc2)cc1)Nc1ccccc1 | -2.91% (inactive) |
| Cn1nc(C(F)(F)F)c(C(=O)Nc2cccc(C(F)(F)F)c2)c1SCc1ccc(Cl)cc1 | 45.3% (active) |
| COc1cc(C(C(=O)NC2CCCC2)N(Cc2ccccc2)C(=O)c2snc(C(N)=O)c2N)ccc1O (configuration not stated) | 0.09% (inactive) |
| CN1OC[C@@H]2CN(C(=O)C(C)(C)C)[C@H](c3ccc(-n4ccnc4)cc3)C[C@@H]21 | 13.8% (inactive) |
| CCOC(=O)C1=CC[C@@H](c2ccncc2)N(S(=O)(=O)c2ccc(C)cc2)C1 | 24.6% (inactive) |
| CCc1cc2c(N3CCN(c4nnc(CC)s4)CC3)ncnc2s1 | 6.82% (inactive) |
| O=C(O)C(c1cccs1)C1(O)CCCCC1 (configuration not stated) | -1.29% (inactive) |
| CN(C)C1=NC[C@H](Cc2ccccc2)N1CCc1ccc(F)cc1 | 9.98% (inactive) |

| Compound | inhibition |
| --- | --- |
| Cc1c(CN2CCCC(C(=O)c3cccc(Cl)c3)C2)c(=O)n(-c2ccccc2)n1C (configuration not stated) | 27.6% (active) |
| O=C(COc1cccnc1[N+](=O)[O-])Nc1ccc(Cl)cc1F | 3.68% (inactive) |
| O=C(NN1C(=O)C2C3C=CC(O3)C2C1=O)c1ccccc1 (configuration not stated) | -6.53% (inactive) |
| Cc1ccc(C(=O)NC(C)C(c2cccs2)N2CCOCC2)cc1C (configuration not stated) | -6.99% (inactive) |
| CCOC(=O)[C@H]1[C@H]2COc3ccc(Br)cc3[C@@H]2N2C(=O)CN(C)C(=O)[C@@]12C | -4.45% (inactive) |
| CN(CC1CCCN(CCc2cccc(C(F)(F)F)c2)C1)C(=O)c1ccc2nc[nH]c2c1 (configuration not stated) | 84.4% (active) |
| COc1ccc(-c2cc(NC=O)c3ncc(-c4ccccc4)n3c2)cc1OC | 4.7% (inactive) |
| Cc1cc(C)cc(C(=O)NCCN2CCOCC2)c1 | -11.1% (inactive) |
| COc1ccc(CCNC(=O)CCNS(=O)(=O)c2cc(Br)cnc2N)cc1OC | -19.1% (inactive) |
| CC(=O)n1cc([C@@H]2C=C(C(=O)N3CCN(Cc4ccc5c(c4)OCO5)CC3)O[C@H](OCc3ccc(CO)cc3)C2)c2ccccc21 | 15.6% (inactive) |
| COc1cc(CC(=O)Nc2nc(-c3ccc(F)c(F)c3)cs2)cc(OC)c1OC | 32.3% (active) |
| Cc1ccc(S(=O)(=O)N2CC[C@H]3[C@@H](C2)C(=O)C[C@@H](c2ccccc2)N3S(=O)(=O)c2ccc(C)cc2)cc1 | -2.99% (inactive) |
| O=C(C=CC(=O)Nc1ccc(F)cc1F)Nc1ccc(F)cc1F | -4.83% (inactive) |
| CN(C)Cc1ccc(F)cc1Sc1cc(Cl)ccc1Cl | 91.5% (active) |
| COc1ccc(CCNc2ncnc3nc[nH]c23)cc1OC | 5.06% (inactive) |
| CCN1CCC(O)(/C=C/c2ccc(C)cc2)C(C(=O)/C=C/c2ccc(C)cc2)C1 (configuration not stated) | 5.04% (inactive) |
| Cc1ccc(N(C(=O)c2sc(C)nc2C)C(C(=O)NC(C)(C)C)c2ccncc2)cc1 (configuration not stated) | -4.9% (inactive) |
| C[n+]1cccc(C(=O)O)c1 | -30.2% (inactive) |
| c1ccc(-c2ccccc2OCCN2CCCCC2)cc1 | 33.7% (active) |
| COc1ccccc1S(=O)(=O)NCc1ccc(C(=O)N(C)Cc2ccc(F)cc2)cc1 | -14.8% (inactive) |
| COc1ccc(C(=O)NC2CC(C)(C)Cc3c2cnn3-c2ccccc2C)o1 (configuration not stated) | 0.26% (inactive) |
| COc1ccccc1C(=O)NN1C(=O)C2C3C=CC(O3)C2C1=O (configuration not stated) | 1.11% (inactive) |

| Compound | inhibition |
| --- | --- |
| O=C(NCc1ccccc1Cl)C1CCN(S(=O)(=O)N2CCOCC2)CC1 | 0.29% (inactive) |
| Cc1cccc(NC(=S)N2CCC(c3nc4ccccc4s3)CC2)c1 | 6.88% (inactive) |
| CC(=O)Nc1ccc(NC(=O)[C@@H](NC(=O)c2cccc(C)c2)C(C)C)cc1 | -11.7% (inactive) |
| CN1CCN(S(=O)(=O)c2cccc(C(=O)N3CCc4ccccc43)c2)CC1 | 6.81% (inactive) |
| O=S(=O)(/C=C/c1ccccc1)N1CCNCC1 | -8.17% (inactive) |
| Fc1ccc2[nH]c3c(N4CCSCC4)ncnc3c2c1 | 41.1% (active) |
| Cc1ccc2cc(CCNC(=O)c3ccc4c(c3)OCO4)c(=O)[nH]c2c1 | -6.75% (inactive) |
| CC1CC(C)CN(CC(=O)N2c3ccccc3CCc3ccccc32)C1 (configuration not stated) | 4.81% (inactive) |
| COc1ccc(S(=O)(=O)Nc2cc(C)on2)cc1NC(C)=O | -12.3% (inactive) |
| Cc1ccc(S(=O)(=O)N2CCN(Cc3cccc(C)c3O)CC2)cc1 | 4.67% (inactive) |
| Cc1ccc(-c2nc3ccc(Br)cn3c2Cc2ccccc2C(F)(F)F)cc1 | -2.72% (inactive) |
| CCN(CC)S(=O)(=O)c1ccc(N(C)Cc2cccc(OC)c2OC)nc1 | 7.81% (inactive) |
| CCCCN1CC(N2CCN(Cc3cccc(C)c3)CC2)CS1(=O)=O (configuration not stated) | 8.04% (inactive) |
| CCCN(CCC)S(=O)(=O)c1cc2c(cc1Br)CCN2C(=O)CC | -3.69% (inactive) |
| COc1cccc(CN(C)C(=O)CC[C@H]2O[C@@H](n3cnc4c(NC(=O)c5ccccc5)ncnc43)[C@H](O)[C@@H]2O)c1 | -19.1% (inactive) |
| CCCCOc1ccc(C(=O)NN2CCN(C)CC2)cc1 | 44.4% (active) |
| CCOC(=O)c1ccc(-c2ccc3ncnc(N(C)Cc4sccc4C)c3c2)o1 | -1.82% (inactive) |
| C=CCSc1nsc(NC(=O)Nc2cccc(C(C)=O)c2)n1 | 38.7% (active) |
| CC(=O)N[C@@H](C)C(=O)N1CCC(n2nccc2NC(=O)CCCc2ccccc2)CC1 | -3.58% (inactive) |
| CC(=O)c1c(N)n(C)c(=O)n(C)c1=O | -33.5% (inactive) |
| CCN(CC(=O)NC(C)C)C(=O)c1cc(S(=O)(=O)N2CCCCC2)ccc1N1CCCCC1 | -0.72% (inactive) |
| COc1ccc(C(CNC(=O)c2cccc(S(=O)(=O)Nc3ccc(Br)cc3)c2)N(C)C)cc1 (configuration not stated) | -2.85% (inactive) |

| Compound | inhibition |
| --- | --- |
| CC1=C(C(=O)N2CCOCC2)CC(CC(=O)NCc2cccs2)C(=O)N1CCCN1CCCC1=O (configuration not stated) | 4.82% (inactive) |
| CC(C)c1ccc(N2CC(C(=O)Nc3nccs3)CC2=O)cc1 (configuration not stated) | 12.6% (inactive) |
| CC(=O)Nc1cc(-c2ccc(N3CCN(C)CC3)cc2)cn2c(-c3ccc(F)cc3)cnc12 | -18.1% (inactive) |
| COc1ccc(-c2cc3c(c4c2ccn4C)C2CCC3C2)cn1 (configuration not stated) | 3.78% (inactive) |
| Cc1ccc(-n2ncc3c2CCCC3NC(=O)c2cnccn2)cc1C (configuration not stated) | -17.9% (inactive) |
| c1ccc(CNCc2ccc(CNCc3ccccc3)cc2)cc1 | 2.12% (inactive) |
| Cc1ccc(C(C)C)cc1OCC(=O)Nc1ccccc1N1CCCC1 | -19.6% (inactive) |
| COc1cccc(-n2cc3c(c2-c2ccccc2)c(=O)n(C)c(=O)n3C)c1 | 36.7% (active) |
| O=C1C=C(c2ccccc2)CCC1 | 6.35% (inactive) |
| O=C(CN1CCCCCC1)N1c2ccccc2Sc2ccc(C(F)(F)F)cc21 | 102% (active) |
| CN1C=CC=C/C1=C1\SC(=S)N(Cc2ccccc2)C1=O | 19.7% (inactive) |
| CCNC(=S)NNC(=O)C1CCN(Cc2ccccc2)CC1 | -7.27% (inactive) |
| COc1ccc(-c2csc(Nc3cccc(C)n3)n2)cc1OC | -13.9% (inactive) |
| Cc1ccnc(NC(=O)C(C)N2C(=O)c3ccccc3C2=O)c1 (configuration not stated) | -0.26% (inactive) |
| O=C(CNC(=O)c1ccccc1Br)NCCSc1ccc(Br)cc1 | -10.6% (inactive) |
| O=C(Nc1ccc2ccccc2c1)Nc1ccc2snnc2c1 | 32.8% (active) |
| COc1c(C)cc(C(O)c2ncc(-c3cccc(C(F)(F)F)c3)[nH]2)cc1C (configuration not stated) | -5.01% (inactive) |
| Cc1ccccc1C#CC1=CC(=O)CC(C)(C)C1 | -7.17% (inactive) |
| Cc1ccc2nc(NC(=O)CSc3nc(=O)n(CCCN(C)C)c4c3CCC4)sc2c1 | 8.16% (inactive) |
| COc1ccc(-c2[nH][nH]c(=O)c2NC(=O)c2ccc([N+](=O)[O-])cc2)cc1 | -25% (inactive) |
| CCCCCn1c(=O)[nH]c2cc(C(=O)NCCCN3CCCCC3C)ccc2c1=O (configuration not stated) | 27.5% (active) |
